Screening data from PubChem BioAssay.
IDH1 R132H inh: inhibitors of human mutant IDH1 R132H; O75874; AID 602179; Potency, µM (top dose mostly 76.6 µM), usual class: inhibitors; hit rate 0.093% among 390,000; IDH1-R132H enzyme, NADPH consumption, diaphorase/resazurin fluorescence; also: nearly all actives have a fitted effect of over 65% in size
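IDH1-R132H (0.5 ug/mL dispensed) in pH 7.5 Tris buffer was preincubated 30 min with compound, then given a substrate mix of 0.016 mM NADPH and 2 mM alpha-KG for 80 min at room temperature; remaining NADPH was read by diaphorase/resazurin fluorescence.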
TrxR1 inh: blocks rat thioredoxin reductase 1. Potency, µM (titrated, usually from 114 µM), usual class: inhibitors. AID 588453. O89049. recombinant rTrxR1, NADPH fluorescence consumption, selenite substrate. hit rate 1% among 390,000; also: nearly all actives have a fitted effect of over 65% in size
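Rat TrxR1 (90 nM in the dispensed reagent) was pre-reduced with 400 uM NADPH for 5 min at room temperature, then incubated with compound for 15 min. After 400 uM selenite was added, NADPH fluorescence (Ex 340/Em 450 nm) was followed for 8 min.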
TrxR1 substrate: is turned over as a substrate by rat TrxR1 | O89049 | purified TrxR1 substrate turnover, NADPH consumption readout | Potency, µM (doses to about 114 µM) | hit rate 0.01% among 390,000 | AID 588456; also: nearly all actives have a fitted effect of over 50% in size
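Rat TrxR1, dispensed at 90 nM, was prereduced with 400 uM NADPH (final) for 5 min at ~22 deg C, then incubated with compound 15 min before 400 uM selenite. A first-read NADPH fluorescence drop versus no-compound background flagged substrates.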
Eya2 inh: inhibitors of human Eya2 phosphatase activity; recombinant Eya2, OMFP fluorescence dephosphorylation (OMFP is methylfluorescein phosphate); Potency, µM (series often up to 76.9 µM), most hits filed as inhibitors; hit rate 0.006% among 330,000
Target sequence (O00167 whole entry, looked up): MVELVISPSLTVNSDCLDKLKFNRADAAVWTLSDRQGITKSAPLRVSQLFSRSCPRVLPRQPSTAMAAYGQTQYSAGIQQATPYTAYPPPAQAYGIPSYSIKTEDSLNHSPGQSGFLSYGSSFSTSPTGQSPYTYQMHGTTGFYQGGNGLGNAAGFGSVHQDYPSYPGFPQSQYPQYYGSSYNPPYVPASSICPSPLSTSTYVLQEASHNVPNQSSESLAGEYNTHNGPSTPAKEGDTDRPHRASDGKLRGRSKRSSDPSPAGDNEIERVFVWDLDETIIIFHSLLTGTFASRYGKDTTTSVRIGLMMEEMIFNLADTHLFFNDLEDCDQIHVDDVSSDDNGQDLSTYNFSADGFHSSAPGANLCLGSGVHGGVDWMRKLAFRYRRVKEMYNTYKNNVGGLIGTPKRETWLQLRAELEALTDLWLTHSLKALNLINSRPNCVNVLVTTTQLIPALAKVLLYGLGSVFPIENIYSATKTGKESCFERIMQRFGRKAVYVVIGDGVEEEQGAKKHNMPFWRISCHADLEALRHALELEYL
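Eya2 (0.2 uM) preincubated 10 min at ambient with compound, then OMFP substrate added at 50 uM; 10 min reaction in 50 mM HEPES pH 7.5, 50 mM NaCl, 5 uM MgCl2, 0.05% BSA, 1 mM DTT. Fluorescence read at Ex 485/Em 525 nm.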
RGS4 inh: blocks human RGS4-accelerated GTP hydrolysis. P49798. Transcreener GDP fluorescence polarization, RGS4-accelerated GTP hydrolysis. Potency, µM (highest dose often 114 µM), most hits filed as inhibitors. hit rate 0.039% among 390,000. AID 504845; also: nearly all actives have a fitted effect of over 75% in size
Target sequence (P49798 whole entry, looked up): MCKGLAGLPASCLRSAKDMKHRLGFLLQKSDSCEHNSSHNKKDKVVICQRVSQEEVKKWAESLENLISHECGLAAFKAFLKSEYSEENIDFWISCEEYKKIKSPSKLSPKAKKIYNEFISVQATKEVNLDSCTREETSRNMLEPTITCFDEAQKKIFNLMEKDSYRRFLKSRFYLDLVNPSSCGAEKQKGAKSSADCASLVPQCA
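MLSMR compounds (23 nl, pin-transferred) preincubated 10 min at room temperature with a 500nM (2x) first reagent, then RGS4 at 900nM (2x) plus Transcreener GDP mix added; fluorescence polarization (620/688 nm) read before and after 90 min at 30 °C.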
Of the large screens only hits and unclear results are named; the others gave an inactive call. Only some compounds are listed: those with a hit (about 1.1% of all), similar ones and a draw of the others. Calls follow the shape of the dose curve; as a rule, active = well fitted curve in the direction sought with a large enough effect; inconclusive = small, poorly fitted or top-dose-only effect, or another doubt; inactive = no such curve, though single readings can be large; an effect the other way counts as inactive or inconclusive.

CCCc1cc(CN2CCOCC2)c(O)c(CN2CCOCC2)c1O	TrxR1 inh 1.6µM, RGS4 inh inconclusive (no result: Eya2 inh)
Cc1ccc(S(=O)(=O)N2CCOCC2)cc1-c1n[nH]c(=S)n1-c1ccccc1	none
O=C(Nc1cccc(S(=O)(=O)NC2=NCCCCC2)c1)c1cc(-c2ccco2)nc2ccccc12	TrxR1 inh 50µM, RGS4 inh inconclusive
COc1cccc(NC(=O)CCN2C(=O)c3ccccc3Sc3ncccc32)c1	TrxR1 inh 71µM
N#CC1(NC(=O)Cn2ncc(Cl)c(Cl)c2=O)CCCCC1	TrxR1 inh 5µM
COc1ccc([N+](=O)[O-])c(S(=O)(=O)c2ccccc2)n1	TrxR1 inh inconclusive, RGS4 inh inconclusive
O=C1N(c2ccccc2)C[C@@H]2C[C@@H](c3cccs3)N3CCC[C@@]123	TrxR1 inh 20µM
CC(C)(O)C#Cc1ccc([C@@H]2C[C@H]3CN(c4ccccc4)C(=O)[C@]34CCCN24)s1	TrxR1 inh inconclusive
COc1ccccc1N(C)C(=O)Cn1c(=O)oc2cc(S(=O)(=O)N3CCCC3)ccc21	none (no result: Eya2 inh)
Cc1nc(-c2ccc(C(F)(F)F)cc2)sc1C(=O)NN	none
CN(C)CCCn1c(=O)n(Cc2ccco2)c(=O)c2c3c(sc21)CCCCC3	none
Cc1ccc(C(O)(C(=O)NN(C(=O)c2ccccc2)c2ccccc2)c2ccc(C)cc2)cc1	none
CN1C(=O)CC(Nc2cccc3cccc(N)c23)C1=O (stereo unspecified)	TrxR1 inh 45µM
O=C1C(Cl)=C(N2CCC(C(=O)O)CC2)C(=O)c2ccccc21	TrxR1 inh 1.1µM
COCCCNC(=O)c1c(NC(=O)c2nc(S(C)(=O)=O)ncc2Cl)sc2c1CCCC2	TrxR1 inh 1.78µM (no result: Eya2 inh)
O=C(NC1CCCCC1)C(c1cccnc1)N(C(=O)CCl)c1cccc(Cl)c1 (stereo unspecified)	TrxR1 inh 6.31µM
COc1ccccc1NC(CC(=O)c1ccccc1)C(=O)OCC(=O)c1ccc(F)cc1 (stereo unspecified)	TrxR1 inh 35µM, RGS4 inh inconclusive
COc1ccc(N(C(=O)CCC(=O)Nc2cc(C)on2)C(C(=O)NC2CCCC2)c2ccco2)cc1 (stereo unspecified)	none
CCNc1c(NS(=O)(=O)c2ccc([N+](=O)[O-])cc2)c(=O)oc2ccccc12	none
COc1ccc(C(=O)NC(Cc2c[nH]c3ccccc23)C(=O)O)cc1 (stereo unspecified)	none
CCOC(=O)c1cnc2ccc(C(=O)OC)cc2c1NCCN1CCOCC1	TrxR1 inh 45µM
CC1(C)CC(=O)C=C(NC2=CC3OC(c4ccccc4)OCC3OC2=O)C1 (stereo unspecified)	TrxR1 inh 16µM, RGS4 inh inconclusive
O=C(Nc1cc([N+](=O)[O-])ccc1O)c1ccc2c(c1)C(=O)N(Cc1ccco1)C2=O	TrxR1 inh 79µM, RGS4 inh inconclusive
CCCC(=O)C1=C(N(C)c2ccccc2)CC(C)(C)CC1=O	none
C/C(=N\NC(=S)NCc1ccccc1)c1ccco1	TrxR1 inh 79.4µM
COc1ccc(-c2nc3ccc(NC(C)=O)cc3c(=O)n2Cc2cccc(Cl)c2)cc1COc1ccc(NC(C)=O)cc1	TrxR1 inh 14.1µM (no result: IDH1 R132H inh, Eya2 inh)
CCN(CC)c1ccc(C=Nc2ccccc2)c(O)c1	none
O=C1[C@@H]2Cc3c([nH]c4ccccc34)C(c3cccc([N+](=O)[O-])c3)N2C(=O)CN1C1CCN(Cc2ccccc2)CC1 (stereo partly specified)	none (no result: IDH1 R132H inh, TrxR1 inh, TrxR1 substrate, RGS4 inh)
Cc1cc(=O)n2nc(N3CCCC(C(=O)NCCc4ccccc4)C3)sc2n1 (stereo unspecified)	none
Cc1c(NC(=O)/C=C/c2cccs2)c(=O)n(-c2ccccc2)n1C	none
CCOC(=O)N1CCc2c(sc3c2c(=O)n(-c2ccc(F)cc2)c(=O)n3CC(=O)c2ccc(Cl)cc2)C1	none (no result: Eya2 inh)
Cc1ccc(-c2cc(-c3ccc(C)o3)nc(N)c2C#N)cc1	TrxR1 inh 50µM, RGS4 inh inconclusive
Cc1ccc(CNC(=O)CCCOc2cc(=O)n(C)c3ccccc23)o1	TrxR1 inh 40µM
CCc1nnc(NS(=O)(=O)c2ccc(NC(=S)NC(=O)c3cccnc3)cc2)s1	none
CCCn1c(=O)c2[nH]c(-c3ccc(OCC(=O)Nc4ccc(C(C)=O)cc4)cc3)nc2n(CCC)c1=O	none (no result: IDH1 R132H inh, TrxR1 inh, TrxR1 substrate, Eya2 inh)
O=[N+]([O-])c1ccc(Nc2nc(Cl)nc(NCCO)n2)cc1	none
Cc1c(Cl)cccc1NC(CC(=O)c1ccccc1)C(=O)O (stereo unspecified)	TrxR1 inh 3.5µM
COCCn1nnnc1C(c1cc2c(C)cc(C)cc2[nH]c1=O)N1CCCCCC1 (stereo unspecified)	TrxR1 inh 40µM
O=C(OCc1cn([C@H]2CN(C(=O)c3cccs3)[C@@H](c3ccc(Cl)cc3)C[C@@H]2O)nn1)c1ccccc1	none (no result: TrxR1 inh, TrxR1 substrate, Eya2 inh, RGS4 inh)
C=CCN1C(=O)CS/C1=N\N=C\c1cccc([N+](=O)[O-])c1	none
COc1nc(Oc2ccc(=O)n(-c3ccccc3)n2)nc(N(C)C)n1	none (no result: Eya2 inh)
COc1c(OC(C)=O)ccc(/C=C/c2ccc3cccc(OC)c3n2)c1[N+](=O)[O-]	IDH1 R132H inh inconclusive
CN(C)S(=O)(=O)c1ccc(C(=O)Oc2cc(=O)[nH]c3ccccc23)cc1	TrxR1 inh 14µM
CNc1ccc(Br)cc(C(=O)/C=C/c2ccc3c(c2)OCO3)c1=O	TrxR1 inh 14.1µM, RGS4 inh inconclusive
c1ccc(Cn2c(SCc3nc4ccccc4s3)nnc2-c2ccco2)cc1	TrxR1 inh 10µM, RGS4 inh inconclusive
CCN1CCN(c2ccc(NC(=O)COc3ccc(Cl)cc3C)cc2)CC1	none
O=C(/C=C/c1ccco1)NCC(=O)N/N=C/c1ccccc1[N+](=O)[O-]	TrxR1 inh 45µM
CCOc1c(Cl)cc(CNc2ccc(N3CCCC3)cc2)cc1OC	TrxR1 inh 13µM, RGS4 inh inconclusive
Cc1ccccc1-c1nc(S(=O)(=O)c2ccccc2)c(NCCCN2CCOCC2)o1	none
CC1CCN(S(=O)(=O)c2cc3c4c(c2)C(C)C(=O)N4CCC3)CC1 (stereo unspecified)	none
C=CC(=O)N1C/C(=C/c2ccccc2)C(=O)/C(=C\c2ccccc2)C1	TrxR1 inh 4µM, RGS4 inh inconclusive (no result: Eya2 inh)
O=C(Cc1ccccc1)Nc1sc2c(c1C(=O)Nc1ccccc1)CCCCC2	TrxR1 inh 39.8µM (no result: Eya2 inh)
Cc1ccc(/C=C2\C(=O)Nc3ccccc32)o1	TrxR1 inh 18µM, RGS4 inh inconclusive
CC(=O)c1ccc(OCc2cc(C(=O)N3CC[C@@H]4CCCC[C@H]4C3)no2)cc1	TrxR1 inh 25µM
Cc1ccc(C(C(=O)NC2CCCC2)N(C(=O)CCC(=O)Nc2cc(C)on2)c2ccccc2)cc1 (stereo unspecified)	none
CCCOc1ccc(N2C(=O)CC(N(Cc3ccc(OC)cc3)C(=S)Nc3ccccc3)C2=O)cc1 (stereo unspecified)	none
CC(=O)Nc1ccc2c(c1)n(C)c(=O)n2C	none
O=C(Nc1cccc(S(=O)(=O)NC2=NCCCCC2)c1)c1cc(-c2ccncc2)nc2ccccc12	none
OCCn1c(CSc2nnc(-c3ccco3)n2-c2ccccc2)nc2ccc(Cl)cc21	TrxR1 inh 20µM
O=C(Nc1ccc(N2CCCCC2)cc1)C(Cl)c1ccccc1 (stereo unspecified)	none
Cc1ccc(N(CN2C(=O)C3CC=CCC3C2=O)C(=O)c2ccco2)cc1Cl (stereo unspecified)	TrxR1 inh 14µM
COc1ccc(NC(=O)NS(=O)(=O)c2ccc(C)cc2)cn1	none
CCOC(=O)c1c(S(=O)(=O)N2CCCC(C(=O)Nc3ccc(OCC)cc3)C2)c(C)n(C)c1C (stereo unspecified)	none (no result: Eya2 inh)
